Screening results as filed in PubChem.
VP16 counter: VP16 counterscreen qHTS for inhibitors of ROR gamma transcriptional activity. AID 2546, 2010. 310,000 compounds, 3.5% hits. Drosophila S2 Gal4-VP16 UAS-luciferase, luminescence, 20 h. Potency, µM (top dose mostly 53.6 µM), without a hit: at the top dose activity, negative = inhibition, usual class: inhibitors;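 also: Gal4-VP16 expression switched on by copper sulfate through the metallothionein promoter; nearly all actives have a fitted effect of over 50% in size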
Tau ThT inhib: qHTS for Inhibitors of Tau Fibril Formation, Thioflavin T Binding; 270,000 compounds, 2.1% hits; recombinant tau K18 P301L, heparin-induced fibrillization, ThT fluorescence; Potency, µM (doses to about 57.4 µM), for inactives: top-dose activity, negative = inhibition, most hits filed as inhibitors; also: nearly all actives have a fitted effect of over 55% in size
Target sequence (P10636 561-689 P618L limits assumed): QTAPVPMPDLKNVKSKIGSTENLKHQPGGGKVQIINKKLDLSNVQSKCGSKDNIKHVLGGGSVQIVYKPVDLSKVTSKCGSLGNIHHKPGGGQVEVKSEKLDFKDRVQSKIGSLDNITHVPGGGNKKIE
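Aggregation was driven by heparin (20 uM final) acting on recombinant tau […] bearing P301L in 100 mM sodium acetate pH 7; fibrils were detected with Thioflavin T.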
Tau fluor counter: Counterscreen qHTS for Inhibitors of Tau Fibril Formation, Fluorescence Polarization; 280,000 compounds, 0.93% hits; AID 1463, 2008; Potency, µM (doses to about 57.7 µM), without a hit: at the top dose activity change, negative = decrease; tau K18 P301L (four-repeat tau fragment) Alexa594 fluorescence, heparin fibrillization; also: nearly all actives have a fitted effect of over 55% in size
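Human K18 P301L tau (15 uM unlabeled plus 0.24 uM Alexa 594-labeled, final) in 100 mM sodium acetate pH 7 was mixed with compound and 20 uM heparin and incubated 6 hr at 37 C.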
Tau FP inhib: qHTS for Inhibitors of Tau Fibril Formation, Fluorescence Polarization. Microtubule-associated protein tau (Homo sapiens), P10636. 280,000 compounds, 0.39% hits. K18 P301L tau heparin fibrillization, Alexa594 FP, 6 h. AID 1468, 2008. Potency, µM (top dose mostly 57.7 µM), for inactives: at the highest dose activity, negative = inhibition, usual class: inhibitors; also: nearly all actives have a fitted effect of over 55% in size
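Quantitative HTS format: compounds meet 15 uM recombinant K18 P301L tau and Alexa 594-tau tracer in 100 mM sodium acetate pH 7; 20 uM heparin triggers fibrillization at 37 C over 6 hr; FP gives the signal.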
RORg inh: qHTS for inhibitors of ROR gamma transcriptional activity; Drosophila S2 Gal4-RORgamma UAS-luciferase reporter, 20 h; Nuclear receptor ROR-gamma (Mus musculus), P51450; Potency, µM (titrated, usually from 53.6 µM), without a hit: top-dose activity change, negative = inhibition, hits mostly inhibitors; 310,000 compounds, 5.4% hits; also: nearly all actives have a fitted effect of over 60% in size
Target sequence (P51450 whole entry, looked up, the tested form may be a part): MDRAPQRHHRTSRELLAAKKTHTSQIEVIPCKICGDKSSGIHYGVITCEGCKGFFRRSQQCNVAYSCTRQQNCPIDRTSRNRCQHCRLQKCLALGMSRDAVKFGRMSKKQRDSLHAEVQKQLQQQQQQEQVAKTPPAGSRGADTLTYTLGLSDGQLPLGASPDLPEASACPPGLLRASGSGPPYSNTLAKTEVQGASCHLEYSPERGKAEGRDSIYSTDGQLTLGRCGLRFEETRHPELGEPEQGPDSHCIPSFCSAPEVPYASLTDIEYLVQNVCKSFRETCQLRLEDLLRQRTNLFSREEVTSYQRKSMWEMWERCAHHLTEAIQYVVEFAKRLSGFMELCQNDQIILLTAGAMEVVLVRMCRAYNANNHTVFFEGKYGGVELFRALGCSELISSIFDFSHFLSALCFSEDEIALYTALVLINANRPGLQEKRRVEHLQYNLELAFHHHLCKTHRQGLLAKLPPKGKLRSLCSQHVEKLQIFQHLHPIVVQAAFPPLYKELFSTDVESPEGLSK
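In this cell-based reporter format, copper sulfate (700 uM final) drives Gal4–ROR gamma fusion expression from a metallothionein promoter in Drosophila Schneider cells; compounds preincubated 1 hr, reporter read after 20 hr at ambient temperature.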
* marks the source's active call; other numbers are inactive results; ? = inconclusive; / = no result shown; [ ] = remark or other dose. Sampled rows, rich in hits. Any-hit rate of the full collection: about 7.3%. Calls follow the shape of the dose curve; as a rule, active = well fitted curve in the direction sought with a large enough effect; inconclusive = small, poorly fitted or top-dose-only effect, or another doubt; inactive = no such curve, though single readings can be large; an effect the other way counts as inactive or inconclusive. % is scaled to controls: 0 for no effect and ±100 for the full control effect; potency is read from the fitted curve at half-maximal effect.

SMILES	VP16 counter	Tau ThT inhib	Tau fluor counter	Tau FP inhib	RORg inh
Cc1ccc(-n2[nH]c(C)c(C=Nc3cc(C)ccn3)c2=O)cc1	/	?	-14.4%	-3.2%	-1.6%[0.365 µM]
Cc1ccc(S(=O)(=O)N(CC(=O)Nc2ccc3c(c2)OCO3)c2cc(Cl)cc(Cl)c2)cc1	/	-5.5%	?	?	/
COc1ccc(NC(=S)NC2CCCCCC2)c(OC)c1	7.08µM*	-5.9%	-7.2%	3.7%	3.16µM*
Cc1cccc(NC(=O)c2ccc([N+](=O)[O-])o2)c1C	-6.7%[10 µM]	-4.9%	-5.5%	-2.5%	-21.3%
CC/C(C)=N\N=C\c1c(O)n(CC)c2cc(C3=NNC(=O)CC3)ccc12	-5.2%	15.8µM*	-22.6%	-8.8%	18.7%
Cc1ccc(-c2nnc(Nc3ccc(C(N)=O)cc3)c3ccccc23)cc1S(=O)(=O)N1CCCCC1	/	-7.3%	?	28.2µM*	/
C/C(=N\NC(=O)c1ccccc1)c1nc2ccccc2n1C	3.16µM*	-10.5%	-6.0%	3.2%	1.58µM*
Oc1ccc(-c2nc(-c3ccc(O)c(O)c3)cs2)cc1	-2.1%	3.16µM*	12.6µM*[quencher]	7.1%	7.7%
C/C(=N\Nc1nc(C)c(C)s1)c1ccc([N+](=O)[O-])cc1	?	14.1µM*	?	9.1%	11.2µM*
Cc1cc(C)n2nc(CNC(=O)c3c(F)cccc3F)nc2n1	/	5.6%	-2.8%	-8.1%	/
CC(C)CC(C(=O)NCC1CCN(Cc2ccc(F)cc2)CC1)N1Cc2ccccc2C1=O (centres undefined)	/	-5.7%	-9.4%	-4.4%	/
CSCC[C@H](NC(=O)[C@H](Cc1ccccc1)n1c(=O)[nH]c2ccccc2c1=O)C(=O)N1CCC[C@H]1C(=O)O	1.1%	/	/	/	-8.2%
O=c1c(-c2ccccc2)nc2cnc(N3CCOCC3)nc2n1Cc1cccs1	9.4%	/	/	/	4.1%
Cc1ccc(C(c2nnnn2CCc2ccccc2)N2CCSCC2)cc1 (centres undefined)	-3.1%	-7.0%	-5.7%	14.8%	24.6%
CC(C)c1cccc2nc3c(c([Si](C)(C)C)c12)Cn1c-3cccc1=O	-1.7%	?	-14.0%	-10.1%	?
CCOC(=O)N1CCN(C(=O)CSCC(=O)Nc2nc(-c3ccc(-c4ccccc4)cc3)cs2)CC1	6.31µM*	?	-21.5%	-12.2%	?
O=C(O)Cc1sc(Nc2ccccc2)nc1-c1ccccc1	/	?	-21.0%	11.3%	/
CS(=O)(=O)Nc1cccc(-c2ccc3ncnc(NC4CCNCC4)c3c2)c1	-8.4%	/	/	/	2.8%
Cc1cccc(C)c1NC(=S)N1CCC(c2ccccc2)C1 (centres undefined)	35.5µM*	-5.4%	-7.8%	-5.0%	15.8µM*
Cc1cc(-c2n[nH]c(=S)n2/N=C/c2cccc([N+](=O)[O-])c2)n[nH]1	-11.7%	-14.6%	-8.5%	-1.8%	-16.0%
CN(C)C(=S)Nc1ccc([N+](=O)[O-])cc1	4.8%	9.7%	11.9%	2.2%	3.3%
COc1cccc(-c2nc3c(c(=O)[nH]c(=O)n3Cc3ccccc3)n2CCO)c1OC(F)F	-6.3%	/	/	/	2.2%
CCN(CC)S(=O)(=O)c1cccc(C(=O)N/N=C/c2cccc(O)c2O)c1	-13.3%	11.9%	14.1%	6.6%	1.0%
Cc1cnc(NC(=O)CSc2ncc(-c3ccccc3)n2Cc2ccco2)s1	-28.8%	?	-25.7%	4.6%	11.2µM*
COc1ccccc1C(=O)N/N=C(\C)c1ccc(NC(=O)Cc2ccccc2)cc1	7.94µM*	/	/	/	18.4%
SMILES	VP16 counter	Tau ThT inhib	Tau fluor counter	Tau FP inhib	RORg inh
COc1ccc(NC(=O)Cc2c(F)cccc2Cl)c(OC)c1	-0.9%	6.7%	-1.0%	3.8%	3.8%
N#Cc1ccccc1NC(=O)CSc1nnc(-c2ccccc2O)n1-c1ccccc1	?	-11.9%	-19.7%	-1.0%	12.6µM*
CN1CC(O)C2=CC(=O)C(=O)C=C21 (centres undefined)	/	3.16µM*	5.62µM*[quencher]	12.6µM*	/
CCc1ccc(OCC(=O)Nc2ccncc2)cc1	3.55µM*	/	/	/	38.7%[1.91 µM]
CC(C)CCn1c(=O)c2ccccc2n2c(CN3C(=O)NC4(CCC(C)CC4)C3=O)nnc12 (centres undefined)	-9.6%	-11.9%	-6.5%	5.1%	16.2%
Cc1onc(-c2ccccc2)c1C(=O)Nc1nnc(N2CCCCCC2)s1	0.355µM*	?	-12.5%	-2.8%	?
CCn1c(COc2cccc(C)c2)nnc1SCC(=O)CC(=O)Nc1ccccc1OC	?	?	-9.6%	2.1%	10µM*
CCc1ccc(/C=C2\CN(CC)Cc3c2nc2ccccc2c3C(=O)O)cc1	-25.6%	25.1µM*	-29.2%	?	33.5%
O=C(O)[C@H]1CCCN(CCC=C(c2ccccc2)c2ccccc2)C1	2.8%	-6.1%	-8.2%	3.4%	-1.5%
O=S(=O)(Nc1ccc(-c2csc(-c3ccccc3)n2)cc1)c1ccc(F)cc1	?	-8.5%	?	11.2µM*	?
CC(=O)Nc1ccc(-c2cc(-c3ccccc3)nc(-c3ccccc3)n2)cc1	-11.1%	10.0%	?	3.55µM*	23.8%
Cc1cc(-c2ccccc2)c2c(=O)n(-c3ccccc3)[nH]c2n1	16.7%	/	/	/	-31.7%
O=C(c1ccccc1F)N1CCN(c2ccc([N+](=O)[O-])c(NCC3CCCO3)c2)CC1 (centres undefined)	-8.6%	?	-12.2%	12.0%	27.1%
O=c1c(-c2ccccc2)c1-c1ccccc1	0.794µM*	?	-23.1%	?	?
COc1cc(N2C(=O)C=CC2=O)c(OC)cc1Cl	4.47µM*	?	0.2%	-2.5%	5.62µM*
CC1=NN(c2ccccc2)C(=O)/C1=C\c1cc(C)n(-c2ccccc2)c1C	3.1%	7.94µM*	-26.4%	-4.1%	11.2%
Cc1cccc(C)c1NC(=S)Nc1ccc(Cl)c(Cl)c1	?	2.6%	-23.5%	?	6.31µM*
Cc1nnc(NC(=O)Nc2cccc(Cl)c2)s1	4.6%[0.365 µM]	-0.3%	-22.9%	0.7%	?
CNC(=S)NCCCCc1cnc[nH]1	4.1%	/	/	/	7.5%
O=[N+]([O-])c1ccc2oc(C(O)c3cccc(Cl)c3)cc2c1 (centres undefined)	-5.4%	/	/	/	-10.3%
COc1ccc(Cl)cc1NC(=O)N1CCN(Cc2cc(=O)n3nc(-c4ccccc4)sc3n2)CC1	/	?	-15.0%	-16.2%	/
COc1ccc(N/C(C)=C/C(=O)c2ccccc2)cc1	?	?	-12.3%	8.1%	9.8%
Cn1c(C(C#N)C(=O)c2sc3ccccc3c2Cl)nc2ccccc21 (centres undefined)	4.47µM*	-8.1%	-1.1%	?	1.78µM*
C#CCn1c(COc2ccccc2C)nc2ccccc21	/	4.9%	4.9%	-4.5%	/
Cc1ccccc1NC(=O)CSc1nc2ccccc2c(=O)n1C	11.2µM*	/	/	/	?
CCOCCCNC(=O)c1cn(C)c2ccc(S(=O)(=O)N3CCCCC3)cc2c1=O	-3.8%	/	/	/	-18.9%
CC(=O)c1ccc(Sc2nnnn2-c2ccccc2)c([N+](=O)[O-])c1	11.2µM*	0.4%	-12.3%	-4.1%	8.91µM*
